USP28 inh – inhibitors of human USP28 deubiquitinase | Q96RU2 | purified USP28, Ub-rhodamine cleavage fluorescence, 30 min | inhibition, % at 25 µM | 3% of 47,000 active
USP17 block – blocks human USP17 ubiquitin-rhodamine cleavage | A8MUK1 | purified USP17, Ub-rhodamine cleavage fluorescence, 3 h | inhibition, % at 50 µM | 6.5% of 47,000 active
Target sequence (A8MUK1 whole entry, looked up): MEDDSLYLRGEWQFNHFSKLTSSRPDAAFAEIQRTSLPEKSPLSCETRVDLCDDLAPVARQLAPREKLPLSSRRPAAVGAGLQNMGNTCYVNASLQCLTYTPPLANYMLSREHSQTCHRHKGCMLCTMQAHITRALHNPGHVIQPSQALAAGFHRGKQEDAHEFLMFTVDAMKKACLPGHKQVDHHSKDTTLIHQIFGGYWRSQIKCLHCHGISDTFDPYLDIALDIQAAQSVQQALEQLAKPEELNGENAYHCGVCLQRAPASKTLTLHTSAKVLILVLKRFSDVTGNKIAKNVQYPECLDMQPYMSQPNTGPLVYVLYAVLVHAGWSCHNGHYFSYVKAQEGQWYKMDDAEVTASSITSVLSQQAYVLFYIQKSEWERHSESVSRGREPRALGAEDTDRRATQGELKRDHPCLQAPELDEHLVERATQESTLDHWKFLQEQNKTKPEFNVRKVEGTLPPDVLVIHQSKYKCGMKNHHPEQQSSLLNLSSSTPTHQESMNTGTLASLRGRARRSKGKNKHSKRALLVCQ
USP30 inh – human USP30 deubiquitinase inhibition; inhibition, % at 25 µM; purified USP30, Ub-rhodamine cleavage fluorescence; 5.3% of 47,000 active
Numbers without * were called inactive; i = inactive; · = no result shown. Most compounds without a hit are left out; they make up all but 11% or so of the library. Cut-off read from the data, not from the text of the source: active = inhibition above about 30%; inactive = the rest.

SMILES	USP28 inh	USP17 block	USP30 inh
COc1ccc(C)cc1NC(=O)Cn1c(C)cc(C)c1-c1nc(C(C)C)no1	7	24	31*
O=C1CCCc2cc(S(=O)(=O)N3CCCC(C(=O)N4CCCCC4)C3)ccc2N1 (configuration not stated)	-1	12	0
O=C(Cn1c(=O)n(CCCC(=O)NC2CCN(Cc3ccccc3)CC2)c(=O)c2ccccc21)NCCC1=CCCCC1	0	4	0
CN(C)C(=O)CN1[C@H]2CCNCC[C@@H]2Oc2ccccc2S1(=O)=O	-8	0	-2
NC(=O)c1nc(-c2cccc(F)c2)nc2c1[nH]c(=O)n2C1CCCCC1	-13	51*	-16
CC1CCN(Cc2nnc(-c3cn(CC(=O)N4CCCCCC4)c4ccccc34)o2)CC1	-12	-8	-7
CC(C)c1ccc(C(C(=O)NC2CCCCC2)N(C(=O)c2cnccn2)c2cccc(F)c2)cc1 (configuration not stated)	16	28	66*
CC(C(=O)Nc1ccc(F)cc1)n1cnc2nc(N3CCCCC3)ncc2c1=O (configuration not stated)	-95	-23	-112
O=C(COc1ccc2c(c1)CCC2)Nc1ccc2c(c1)CCC2	13	59*	17
Cc1sc(NC(=O)Cn2nnc3ccccc3c2=O)nc1-c1ccc2c(c1)CCN2C(=O)C(C)C	·	56*	·
Cc1cccc(-n2nnc3c(=O)n(CC(=O)Nc4ccc5c(c4)OCO5)cnc32)c1	0	7	17
COc1ccc(N2CCN(C(=O)c3cnc(N4CCN(C)CC4)nc3C)CC2)cc1	-2	-16	-1
Cc1cc(NC(=O)Cn2c(=O)n(CCCCCC(=O)NCc3ccc4c(c3)OCO4)c(=O)c3sccc32)n[nH]1	-4	26	21
O=C(c1ccc(N2C(=O)CCS2(=O)=O)cc1)N1CCN(c2ccc(F)cc2)CC1	6	2	9
Cc1cccc(OC(C)C(=O)Oc2ccc(-n3cnnn3)cc2)c1C (configuration not stated)	13	6	16
CCn1c(CC(=O)Nc2ccccc2)nnc1SCC(=O)c1ccccc1	6	7	12
Cc1ccc(CN2Cc3cc4ccc(C)c(C)c4nc3OC2=O)o1	12	21	29
O=C1NC2(CCCCCC2)C(=O)N1Cc1nc(-c2ccc(Cl)cc2)no1	-12	40*	-34
COc1cccc2sc(N3CCN(c4nc5ccccc5s4)CC3)nc12	-8	77*	-13
COc1ccc(C)cc1NC(=O)Nc1nnc(CC(=O)NCc2ccccc2)s1	-1	18	11
CCn1c(SCC(=O)N2CCc3ccccc32)nnc1C1CC1	·	-10	·
CCOc1ccc(-c2nnn(CC(=O)N3CCCCC3)n2)cc1	20	13	20
Cc1cc(C)cc(Oc2nc3cc(C)nn3c3ccccc23)c1	-5	-5	15
COc1ccc(-c2nnc3ccc(SCC(=O)N4CCCc5ccccc54)nn23)cc1	2	-6	-6
Cn1c(O)c(C2=Nc3ccccc3SC(c3cccc(O)c3)C2)c(=O)[nH]c1=O (configuration not stated)	15	39*	-27
SMILES	USP28 inh	USP17 block	USP30 inh
O=C(CSc1nnc(N2CCOCC2)c2ccccc12)Nc1ccc(F)cc1	-10	-24	-15
O=C1c2ccc(C3CCCN3)nc2CN1Cc1ccccc1 (configuration not stated)	·	-5	·
COc1ccc(CC(=O)NCc2cc(-c3ccc(F)cc3)on2)cc1	5	19	17
CCOc1ccc2nc(NCCc3ccc(Cl)cc3Cl)sc2c1	44*	11	16
CCOC(=O)CCSc1nnc(COc2ccc(CC)cc2)n1Cc1ccccc1	0	6	7
Cn1c(=O)c2c(-c3ccncc3)cc(-c3ccccc3)nc2n(C)c1=O	0	10	9
Cn1c(=O)cc(SCC(=O)NC2CCN(Cc3ccccc3)CC2)c2ccc(Cl)cc21	18	34*	50*
CCc1noc(Cn2cnc3c4ccccc4n(CC(=O)NC4CCCCC4)c3c2=O)n1	53*	46*	69*
CNC(=O)c1cccc(Nc2ccn3nc(-c4cc(OC)c(OC)c(OC)c4)cc3n2)c1	0	-3	-13
CCS(=O)(=O)N1CCc2cc(C(=O)Nc3ccc4c(c3)OCCO4)ccc21	93*	5	4
Cc1c(CCC(=O)N2CCN(c3ccc(F)cc3)CC2)c(=O)oc2cc(O)ccc12	6	9	25
COC(=O)c1ccc2c(=O)n(CCCCCC(=O)NCCC3=CCCCC3)c(=O)[nH]c2c1	-2	13	-2
Cc1ccc(NC(=O)C2CCCC2)cc1S(=O)(=O)N1CCOCC1	-9	-14	-5
CCC[C@@H]1C[C@@H](C(=O)N[C@@H](C2OC(SC)C(O)C(O)C2O)[C@@H](C)O)N(C)C1 (some centres not stated)	12	10	20
CCC(C)NC(=O)C1CCN(c2cncnc2N2CCOCC2)CC1 (configuration not stated)	11	8	10
O=c1[nH]c(C2CCN(S(=O)(=O)c3ccc(S(=O)(=O)N4CCOCC4)cc3)CC2)nc2c1nnn2Cc1cccc(F)c1	8	7	-106

Screening data: PubChem, Buhrlage Lab, Dana-Farber Cancer Institute and Novartis Institutes for BioMedical Research (Cambridge, Mass)
